Assay outcomes: PubChem BioAssay, National Center for Advancing Translational Sciences (NCATS)
Cruzain noTriton: qHTS Assay for Promiscuous and Specific Inhibitors of Cruzain (without detergent); Cruzipain (Trypanosoma cruzi), P25779; purified cruzain, Z-FR-AMC fluorescence, no detergent; Potency, µM, for the others: max response, negative = inhibition, hits mostly inhibitors; 200,000 compounds, 2.3% hits;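 further: plate controls were enzyme without inhibitor for no effect and buffer without enzyme for full effect; nearly all actives have a fitted effect of over 40% in size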
Target sequence (P25779 123-467 limits assumed): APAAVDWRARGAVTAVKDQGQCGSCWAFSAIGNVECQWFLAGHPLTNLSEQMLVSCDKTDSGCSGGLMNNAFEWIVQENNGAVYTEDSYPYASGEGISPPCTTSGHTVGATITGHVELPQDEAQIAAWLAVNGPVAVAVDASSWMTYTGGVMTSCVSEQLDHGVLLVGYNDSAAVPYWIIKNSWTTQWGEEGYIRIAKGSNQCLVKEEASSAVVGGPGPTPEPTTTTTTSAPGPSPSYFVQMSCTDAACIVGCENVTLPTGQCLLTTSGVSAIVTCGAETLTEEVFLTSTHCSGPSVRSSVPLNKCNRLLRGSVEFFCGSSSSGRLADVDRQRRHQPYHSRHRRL
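Detergent-free condition (0.00005% Triton X-100) in acetate buffer pH 5.5 with DTT. 1.5 nM enzyme and compound were pre-mixed 15 min, then 2 uM Z-FR-AMC substrate added; reaction progress from fluorescence change between first and third reads (60 s).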
Cruzain inh Det: qHTS Assay for Promiscuous and Specific Inhibitors of Cruzain (with detergent); 200,000 compounds, 0.43% hits; Potency, µM, inactives show max response, negative = inhibition, most hits filed as inhibitors; AID 1478, 2009; purified cruzain, Z-FR-AMC fluorescence, 0.01% Triton; Cruzipain (Trypanosoma cruzi), P25779;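 further: plate controls were neutral wells for no effect and buffer without enzyme for full effect; nearly all actives have a fitted effect of over 40% in size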
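Cysteine protease activity tested under reducing, mildly acidic conditions (100 mM sodium acetate pH 5.5, 5 mM DTT) plus 0.01% Triton X-100. Cruzain 1.5 nM; substrate Z-FR-AMC 2 uM; 15 min compound preincubation at room temperature.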
The depositor's hits bear a star; ? = inconclusive; ! = a repeat was not active. Compounds with a hit are over-represented: about 2.4% of the library has one in this group of screens. The call rests on the fitted dose curve; in most records, active means well fitted curve in the direction sought with a large enough effect; inconclusive means small, poorly fitted or top-dose-only effect, or another doubt; inactive means no such curve, though single readings can be large; an effect the other way counts as inactive or inconclusive. Potency means the concentration at half of the fitted maximal effect.

SMILES | Cruzain noTriton | Cruzain inh Det
COc1ccc(N2CCN(Cc3cc(=O)oc4cc5c(cc34)CCCC5)CC2)cc1 | 12.6µM* | 0.0%
CC(C)(C)c1ccc(C(=O)OC/C(O)=C(\C#N)c2nc3ccccc3s2)cc1 | 25.1µM* | -3.6%
COc1ccccc1N1CCN(C(=O)c2cc3c(=O)n(Cc4ccco4)ccc3nc2C)CC1 | ? | -2.5%
O=[N+]([O-])c1cccc(/C=N/Nc2nnc(-c3ccccc3)c(-c3ccccc3)n2)c1 | 7.94µM* | -5.4%
Cc1ccc(C)c(CN2C(=O)C3(c4ccccc42)N(c2ccc(Cl)cc2)C(=O)CS3(=O)=O)c1 (stereo not drawn) | 3.16µM* | -3.3%
COc1c(C)cc(NS(=O)(=O)c2ccc3c(c2)OCCO3)cc1C | -8.0% | -5.5%
Cc1c(Cl)cccc1N/C(SCC(=O)N1CCCCCC1)=C(/C#N)c1nc2ccccc2s1 | 10µM* | -5.5%
N#Cc1ccc(-c2ccccc2)nc1SCC(=O)c1cc2ccccc2oc1=O | 20µM* | -5.0%
COc1ccccc1NC(=O)c1oc2ccccc2c1NC(=O)c1c(F)cccc1F | -11.0% | -2.5%
CCCS(=O)(=O)c1c(S(=O)(=O)CCC)c2cc(C(C)(C)C)ccn2c1C(=O)c1ccc(C)cc1 | 4.3% | -1.5%
Oc1ccc2c(c1-c1c(O)c(Br)cc3c1CCCC3)CCCC2 | 3.5% | 0.1%
COc1ccccc1NC(=S)NC(=O)c1ccc(-c2ccc(Cl)cc2)o1 | ? | -2.9%
Cc1cccc(C)c1Nc1c(-c2ccc(Cl)s2)nc2ncccn12 | -4.2% | -9.4%
Clc1ccc(/C=C\c2nc(Cl)c(-c3ccc(Cl)cc3)c(Cl)n2)cc1 | -9.2% | 2.3%
CCC1CCCCN1CCCNC(=O)c1[nH]c2ccccc2c1Sc1ccc(Cl)cc1 (stereo not drawn) | 10.1% | -6.8%
O=S(=O)(c1ccc(F)cc1)N1CCN(c2nc(-c3ccc(F)cc3)cs2)CC1 | 10µM* | -0.6%
CN(C)c1cccc(C(=O)OC(C(=O)Nc2ccc([N+](=O)[O-])cc2Br)c2ccccc2)c1 (stereo not drawn) | 15.8µM* | -1.7%
Cc1nn(C)c(C)c1CNC(=O)c1cc2n(n1)C(C(F)(F)F)CC(c1cccs1)N2 (stereo not drawn) | ? | -3.0%
Cc1cc(C)cc(N2C(=O)CS(=O)(=O)C23C(=O)N(Cc2ccccc2)c2ccccc23)c1 (stereo not drawn) | 6.31µM* | -4.7%
CCOc1ccccc1NC(=O)c1cc2cc(C)ccc2n1C | -1.5% | -2.5%
COc1ccc(-c2cc(C(=O)Nc3ccc(C)cc3)no2)cc1 | 20µM* | 0.8%
CCCCCCc1cc2cc(S(=O)(=O)c3ccc(F)cc3)c(=O)oc2cc1O | 25.1µM* | -6.5%
CC(C)Cc1[nH]c(=O)c(C#N)c2c1CCCC2 | -4.6% | -4.6%
CC12CCC(C(=O)N(NC(=O)c3ccccc3Cl)C1=O)C2(C)C (stereo not drawn) | 0.6% | 0.0%
Cn1c(=O)c(=O)n(C)c2cc(S(=O)(=O)N3CCCC3C(=O)Nc3cccc(F)c3)ccc21 (stereo not drawn) | -11.4% | -5.2%
SMILES | Cruzain noTriton | Cruzain inh Det
COCCNC(=O)COc1ccc(Oc2ccccc2)cc1 | 3.9% | -2.2%
S=C(NCCC(c1ccccc1)c1ccccc1)Nc1cccc(Cl)c1 | 15.8µM* | 1.7%
CCOC(=O)CSc1nc2ccccc2n1CC(=O)N(C(C)C)C(C)C | -8.4% | 1.1%
NCCc1ccc(S(=O)(=O)O)cc1[N+](=O)[O-] | 2.7% | -0.9%
CC(C)=C(C#N)c1nc2ccccc2s1 | -4.7% | -6.9%
Cc1ccc(-c2nnc3n2N=C(c2ccccc2)CS3)cc1 | -16.8% | -1.4%
COc1ccc(-c2nnc(SCC(=O)Nc3ccc(C)c(Cl)c3)nc2-c2ccc(OC)c(OC)c2)cc1OC | -18.0% | -1.3%
CCCSc1nnc2[nH]c(=O)cc(C)n12 | 24.4% | -0.3%
Cn1c2ccc(F)cc2c2nnc(SCCN3CCCCC3)nc21 | 12.6µM* | 14.1µM*
CC(=O)c1ccc(NC(=O)c2ccc(-c3nc(CSc4ccc(C)cc4)c(C)o3)cc2)cc1 | ? | -2.2%
Cc1cc(Oc2nc3c(C)cccn3c(=O)c2/C=C(\C#N)S(=O)(=O)c2ccc(Cl)cc2)ccc1Cl | 12.6µM* | -0.6%
CC1=NN(c2nc(-c3ccc(F)cc3)cs2)C(=O)C1 | -0.4% | -0.4%
Cc1cccc(NC(=O)/C(C#N)=C/c2cn(CC(=O)NCc3ccco3)c3ccccc23)c1 | 10µM* | -3.3%
Cc1ccc(NC(=O)CSc2ncc(S(=O)(=O)c3ccc(C(C)C)cc3)c(=O)[nH]2)cc1C | 1.6% | 0.2%
COCCCNC(=O)c1[nH]c2cc(OC)ccc2c1Sc1ccc(C)cc1 | 26.3% | 1.3%
Cc1cc(C(=O)CSc2nn(-c3ccccc3)c(=S)s2)c(C)n1Cc1ccco1 | 25.1µM* | -3.1%
O=C(N/N=C\c1ccc(CNS(=O)(=O)c2ccccc2)o1)C(=O)Nc1ccc(F)cc1 | ? | 1.3%
NS(=O)(=O)c1ccc(NS(=O)(=O)c2ccc(NC(=O)c3ccc(-c4ccccc4)cc3)cc2)cc1 | 12.6µM* | -24.6%
COc1cccc(NC(=O)CSc2nnc(COc3ccc4c(c3)CCCC4)o2)c1 | 13.7% | -1.3%
Cc1cc(=O)oc2cc(OCc3ccc(C(=O)N4CCN(c5ccc([N+](=O)[O-])cc5)CC4)cc3)ccc12 | 12.6µM* | -5.3%
Clc1nc2ccccc2nc1Cl | -7.2% | 0.2%
C=C(C)[C@H]1CC=C(CO)CC1 | 5.6% | 0.0%
Clc1ccc2[nH]c3c(NCCN4CCOCC4)ncnc3c2c1 | 15.8µM* | 14.1µM*
CC/C=C\C/C=C\C/C=C\C/C=C\C/C=C\C/C=C\CCC(N)=O | -4.8% | 1.3%
O=C1C2C3C=CC(C2C(=O)N1CN1CCOCC1)C1C2C(=O)N(CN4CCOCC4)C(=O)C2C31 (stereo not drawn) | 2.5% | 5.5%
SMILES | Cruzain noTriton | Cruzain inh Det
Nc1sc2c(c1C(=O)c1ccccc1)CCCC2 | -23.9% | -8.2%
Cc1ccccc1C(=N)c1ccccc1Cc1cccc2ccccc12 | -9.5% | 1.1%
Cn1c(C(=O)NCCN2CCc3ccccc3C2)cc2c(=O)n(C)c3ccccc3c21 | ? | 25.1µM*
COc1ccc(-c2csc(NC(=O)c3cccc(S(=O)(=O)N4CCN(C)CC4)c3)n2)cc1 | -5.3% | -3.1%
CC(=O)c1ccc2c(c1)Nc1ccccc1S2 | 25.1µM* | 1.2%
Cc1cc(NC(=O)CSc2nc3ccccc3c(=O)n2C2CCCC2)no1 | -0.2% | -1.7%
CC(C)[C@@H](CC(=O)N[C@@H]1CCNC[C@H]1C(=O)N[C@H](CC(=O)N[C@@H](CCC(=O)O)CC(=O)O)Cc1ccccc1)NC(=O)C[C@H](Cc1c[nH]c2ccccc12)NC(=O)[C@@H]1CNCC[C@H]1N | -3.2% | 1.9%
COc1cccc(-c2nnc3sc(-c4ccccc4)nn23)c1 | ? | -8.5%
O=C(c1ccccc1)c1nn(-c2ccccc2)c(=O)cc1C(F)(F)F | -2.8% | 0.9%
O=C(O)c1ccc(NC(=S)NC(NC(=O)c2ccco2)C(Cl)(Cl)Cl)cc1 (stereo not drawn) | 9.3% | -5.4%
O=C(Nc1ccc([N+](=O)[O-])cc1)Nc1nc(-c2ccc(Cl)s2)cs1 | 5.01µM* | -0.6%
Cc1ccc2[nH]c3c(NCc4ccco4)ncnc3c2c1 | -22.9% | -26.9%
CCc1ccc(NC(=O)CC2C(=O)N(c3ccc(F)cc3)C(=O)N2Cc2ccc(F)cc2)cc1 (stereo not drawn) | -22.0% | -4.0%
COc1ccccc1N1CCN(Cc2ccc(O)c3ncccc23)CC1 | 19.1% | 0.0%
CCOc1ccccc1Nc1nc(-c2cccc(Cl)c2)c2c(n1)-c1ccccc1OC2 | 13.0% | -15.0%
